Results reported in ChEMBL document CHEMBL4513216, “Probing the Open Global Health Chemical Diversity Library for Multistage-Active Starting Points for Next-Generation Antimalarials” (ACS Infect Dis, 2020).
Screen size: about 69,000 compounds; about 8,600 (12%) showed an effect of 50% or more. The sample holds strong results, similar compounds and a random draw of the others, so the mix is not that of the screen.

Test system: Plasmodium berghei
Assay: Screen against P. berghei liver stage (PbLuc), transformed with Luciferase, at 10uM
Assay type: functional, HepG2
Conditions: tested at 10 uM

Compound	INHIBITION
COCC[C@]1(O)CCN(Cc2nc(C)c(C)s2)C[C@H]1C	-47.4%
CN1CCCC(C(=O)N2CCC(Oc3ccc(C#N)cn3)CC2)C1 (centres undefined)	74.4%
CCCC(=O)NC(C(=O)OC)c1cc(F)ccc1F (centres undefined)	-14%
OC1CN(Cc2ccccc2)CCN(c2ccncc2)C1 (centres undefined)	57.6%
Cc1ccc(NC2CCN(C(=O)c3cc4c(s3)CCC4)CC2)nn1	-11.4%
Nc1nnc(CCCNC(=O)c2ccc(C3CCCNC3)cc2)s1 (centres undefined)	20.6%
CCOc1ccnc(N2CCCN(c3nc(CC)ns3)CC2)n1	-12.5%
COCCN1C[C@@H]2CN(Cc3ccc(F)cc3)C[C@@H]2C1=O	0.112%
Cc1cccc(CN2Cc3[nH]nc(COCC4CC4)c3C2)n1	48.2%
CCn1nnc(NCc2ccccc2OCc2ccc(Cl)cc2)n1	-3.5%
CC(=O)N1CCCN(C(=O)NCCNc2ccccn2)CC1	16.533%
Cc1nc(C2CCCN(C(=O)c3cccc(S(C)(=O)=O)c3)C2)no1 (centres undefined)	51.3%
COc1ccc(NC(=O)CSC(F)(F)F)cn1	66.7%
CNC(=O)c1cccc(NC(=O)c2ccnc(N(C)C)c2)c1C	53.9%
COCc1noc(CN2C(=O)OC[C@@H]2C(C)C)n1	14.6%
Cc1nnsc1C(=O)N1CC(c2nc3ccccc3[nH]2)C1	49.4%
NC(=O)c1nc(CC(=O)Nc2cccc(C(F)(F)F)c2)no1	-14.8%
CC1CN(C(=O)Nc2cc(C(F)(F)F)c[nH]c2=O)CCO1 (centres undefined)	-4.12%
N#Cc1ccc(N2CCC3(CCC(=O)N3Cc3cccnc3)CC2)nc1	27.6%
COCCNc1nc2c(c(NCC3CCOC3)n1)CCNCC2 (centres undefined)	22.3%
CC(C)c1n[nH]c(C2CN(C(=O)c3cc(Cl)c[nH]3)CCO2)n1 (centres undefined)	-17.4%
CC(C)c1nnc(NC(=O)Cc2ccc(F)cc2)[nH]1	51.1%
Cc1noc(C)c1CN(C)c1nccc(C(F)(F)F)n1	-25.7%

Compound	INHIBITION
O=C(c1cnccn1)N1CCCC2(CCN(Cc3ccc(F)cc3)C2)C1 (centres undefined)	8.03%
CCN1CCN(C(C)(C)CNc2nc(C)cc(C3CCC3)n2)CC1	9.52%
Cc1nc(NC(=O)NCc2cccnc2NCCN(C)C)sc1C	37.7%
COCc1ccc(C(=O)N2CCN(CC(C)O)CC2)cc1 (centres undefined)	-7.81%
Cc1cc(CN2Cc3ccccc3CC2c2nnc(C)o2)no1 (centres undefined)	7.67%
Fc1cc(CN2CCOC3(CCOCC3)C2)ccc1OC(F)F	86.7%
O=C(NCCc1ccccc1)N1CCCCC1C1OCCO1 (centres undefined)	25.7%
CCOCCN(C)C(=O)Nc1cccc2c1CCN(CC)C2	3.48%
O=C(CCN1CCOCC1)NC(Cc1ccsc1)c1nccs1 (centres undefined)	5.055%
c1ccc(NC[C@@H]2CCC[C@@H]3CN(Cc4csnn4)C[C@@H]32)nc1	15.9%
Cc1cnc(NC(=O)N2CCCC2)s1	-1.58%
Cn1cnnc1CCC(=O)N1CCCC(OCc2cccnc2)C1 (centres undefined)	51%
COCCN(Cc1cccnc1)c1nc(C)nc2oc(C)nc12	44.3%
O[C@@]1(Cn2cnc(Cl)c2Cl)CCCN2CCCC[C@@H]21	40.3%
COc1cccc(CN(C)C(=O)c2ccc(NC(C)=O)s2)c1OC	61.1%
NC(=O)C1(c2cnccn2)CCCN1Cc1ccc(F)c(F)c1 (centres undefined)	20.8%
CC(C)CCn1ccc(NC(=O)N2CCCC2CN2CCOCC2)n1 (centres undefined)	-0.551%
O=C(N[C@@H]1CN(Cc2ccco2)[C@@H]2CCCO[C@@H]21)c1cscn1	8.6%
CS(=O)(=O)N1CCCC12CCCN(S(=O)(=O)c1ccc(F)c(F)c1)C2 (centres undefined)	-0.371%
CC[C@H](C)[C@H](N)C(=O)N1CC(=O)c2sc(Nc3ccc(F)cc3)nc2C1	14.5%
O=C(CSc1ccccn1)N1C[C@@H]2CC[C@H]1CN(Cc1cscn1)C2	-38.9%
CN(C)C(=O)N1CCC2(CC1)COCCN(c1ncccn1)C2	-30%
CCCC(C)NCc1cccnc1N1CCN(c2ccccn2)CC1 (centres undefined)	50.7%

Compound	INHIBITION
CC(C)N1CCc2c(c(COc3cccnc3)nn2CC2CC2)C1	12.7%
CN1CC2(CCCN(c3cnccn3)C2)OC1=O (centres undefined)	61%
COc1c(CNCC(=O)N2CCN(C)CC2)c(C(C)C)nn1C	42.1%
CCCN(CC1COc2ccccc2O1)C(=O)C1=NN(C)C(=O)CC1 (centres undefined)	42.4%
Cc1nc(CNC(=O)Nc2c(C)n[nH]c2C)cs1	19.9%
COc1nccnc1N1CCC(C(=O)O)(n2ccc(C(C)(C)C)n2)CC1	53.8%
COCC(=O)NCCC(=O)N1CCN(S(=O)(=O)c2cccc(Br)c2)CC1	63.8%
COc1ccc(OC)c(CNC2CCCN(c3cccnn3)C2)c1 (centres undefined)	30.5%
c1ccc2c(Cc3nnc([C@H]4CCN(CC5CC5)C4)o3)c[nH]c2c1	5.96%
CC1=CC[C@@H]2CN(C(=O)c3ccc(-c4nc[nH]n4)cc3)C[C@@H]2C1	40.7%
CCN(C)c1ncnc2c1CCN(C(=O)N(C)C)CC2	-64.7%
O=C(c1cccs1)N1CCC(Cn2nc(-c3ccco3)ccc2=O)CC1	33.5%
O=C(c1cocn1)N1CCC[C@]2(C[C@@H](Oc3ncccc3F)CO2)C1	-26.5%
NC(=O)CN1CCCN(C(=O)CCOc2ccccc2Cl)CC1	29.7%
CC(C)c1ccc(-n2ncc(C(=O)NCC3COC(C)(C)O3)c2N)cc1 (centres undefined)	-20.1%
Cn1cccc1C(=O)NCc1cn2c(n1)CN(c1ncccn1)CC2	-0.453%
CN1CCN(C(=O)C2CCCc3[nH]ncc32)CC1 (centres undefined)	-3.12%
CC(C)Nc1nc(N2CCCC2)nc2c1CN(C)CC2	22.4%
COc1ccc(-c2ccnc(N)c2)c(OC)c1	-10.5%
c1ccc(Cn2cc(CNCC3CNc4ccnn4C3)cn2)cc1 (centres undefined)	9.54%
CN(C)C(=O)NCc1cc2n(n1)CCCN(CC1[C@H]3CNC[C@@H]13)C2 (some centres undefined)	-14.6%
Cc1ccc2cc(C(=O)NCCN3CCS(=O)(=O)CC3)c(C)nc2c1	74.7%
N#CC1(C(=O)N2CCCN(Cc3cscn3)CC2)CCCCC1	-54.6%
